Calb biofilm kill – kills Candida albicans biofilms | C. albicans biofilm + clotrimazole, Alamar Blue | hit rate 0.14% among 85,000 | inhibition, % at 6 µM;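 active means inhibition above 20%; inactive means inhibition below 20%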;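 further: preformed 24 hr biofilms exposed to compound for 48 hr; 0% = biofilm without compound and 100% = blank killed by clotrimazole plus chlorhexidine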
EphB4 ephrin blk – blocks human EphB4 binding to ephrin-B2. P54760. EphB4 LBD / TNYL-RAW-Alexa532 peptide, fluorescence polarization. inhibition, % at 7 µM. hit rate 0.15% among 97,000. AID 720;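 active means inhibition above the screen-wide mean inhibition plus 3 SD, cut at about 15% in these data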;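 further: 0% = DMSO wells and 100% = excess unlabeled TNYL-RAW peptide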
HUVEC tox IL1B – HUVEC cytotoxicity counter-screen, IL-1B stimulated; cell count reduction, % at 2 µM; hit rate 0.41% among 94,000; HUVEC cell count loss, Hoechst imaging;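 active means cell count reduction more than 3 SD above the screen-wide mean, cut at about 70% in these data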;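 further: normalized per plate to untreated control cells as the no-loss baseline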
NFkB transloc inh – blocks IL-1B driven NFkB nuclear translocation in HUVEC cells | HUVEC IL-1B NFkB p65 nuclear translocation imaging | inhibition, % at 2 µM | hit rate 0.43% among 94,000 | AID 796;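 active means inhibition above about 30% together with a positive call from visual inspection of the well image, limit read from the data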;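 further: nuclear over cytoplasmic p65 intensity ratio measured by imaging; 0% = IL-1B stimulated DMSO wells and 100% = unstimulated DMSO wells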
NFkB transloc pot – enhances IL-1B driven NFkB nuclear translocation; HUVEC IL-1B NFkB p65 nuclear translocation imaging; activation, % at 2 µM; hit rate 0.3% among 94,000;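 active means activation above 40%, about the mean plus 3 SD, also judged a hit on visual image review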;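 further: percent activation is computed from the nuclear over cytoplasmic p65 intensity ratio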
An asterisk follows results filed as active; . = no result shown. Compounds with a hit are over-represented: about 1.1% of the library has one in this group of screens.

SMILES	Calb biofilm kill	EphB4 ephrin blk	HUVEC tox IL1B	NFkB transloc inh	NFkB transloc pot
CNC(=O)c1ccc(-n2nc(C)cc2-c2ccccc2)cc1	.	-5	-1	-15	15
O=C(NCN1CCN(c2ccccn2)CC1)c1cnccn1	13	.	.	.	.
CCOC(=O)C1=C(c2ccccc2)N2CCS(=O)(=O)N=C2S1	.	16*	4	5	-5
COc1ccc([N+](=O)[O-])cc1COc1cc(C)cc2oc(=O)cc(-c3ccccc3)c12	.	1	-12	14	-15
CC1CCc2c(sc(NC(=O)C(=O)NCc3ccco3)c2C#N)C1 (stereo not given)	-1	0	-64	-42	42*
CCOc1ccc(NC(=O)c2ccccc2OCC(=O)c2ccc(C)cc2)cc1	.	-2	6	-21	21
COc1cccc(CSc2nc3ccccc3cc2C=O)c1	.	0	72*	43*	-43
CCOC(=O)c1[nH]c2ccc(F)cc2c1NC(=O)CN1CCc2cc(OC)c(OC)cc2C1	-2	5	5	-48	48*
Cc1ccc(-n2nc3ccc(NC(=O)c4ccc5c(c4)OCO5)cc3n2)cc1	7	3	-10	-9	9
O=C(COC(=O)c1ccccc1F)c1ccc(-n2nncc2-c2ccco2)cc1	4	-7	-18	-42	42*
COc1ccc(S(=O)(=O)Nc2cc(OC)c(NC(=O)c3ccco3)cc2OC)cc1	-1	-8	-14	-43	43*
CCN1CCN(c2cc(C)c3cc(NC(=O)c4cccnc4Cl)ccc3n2)CC1	1	1	7	-1	1
O=C(N/N=C/C=C/c1ccccc1)c1n[nH]c2c1CCC2	.	-5	47	34*	-34
COc1ccc(CC(=O)Nc2cccc(-c3nnc(-c4ccccc4)o3)c2)cc1OC	8	3	-31	-10	10
CC(C)O/C(=N\S(=O)(=O)c1ccc(Cl)cc1)c1ccccc1	0	0	-4	-15	15
CCSc1nnc(NC(=O)Cc2ccc(OC)cc2)s1	9	-8	-1	-1	1
COc1ccc(Cc2nnc(-c3cccc(C)c3)o2)cc1OC	24*	.	.	.	.
CCC1=NNc2cccc3c(OC)ccc1c23	1	14	-85	-40	40*
Cc1cc(=O)n(CCCO)c(O)c1C#N	7	0	-9	-9	9
CCc1nnc(SCc2ccc(C(=O)OC)o2)n1N	-5	6	-39	4	-4
CCCOC(=O)C(C)n1cnc2sc(C)c(C)c2c1=O (stereo not given)	.	16*	10	-7	7
COc1ccccc1NC(=O)C(CCS(C)(=O)=O)N1C(=O)c2ccccc2C1=O (stereo not given)	6	4	30	-42	42*
Cc1ccc(-c2nnc(-c3ccccc3)o2)cc1	6	-2	10	72*	-72
CN(C)c1ccc(CNC23CC4CC(CC(C4)C2)C3)cc1	.	-3	-3	3	-3
O=C(OCCN1C(=O)c2ccccc2C1=O)c1ccco1	10	2	18	18	-18
SMILES	Calb biofilm kill	EphB4 ephrin blk	HUVEC tox IL1B	NFkB transloc inh	NFkB transloc pot
CCOC(=O)Nc1nnc(CCc2ccccc2)s1	-1	9	-5	101*	-101
O=C(O)CCN1C(=O)C2CCCCC2C1=O (stereo not given)	37*	2	9	-8	7
CCCn1c(N)c(C(=O)CSc2nnnn2-c2ccc(O)cc2)c(=O)n(C)c1=O	83*	-2	19	0	0
O=C1c2cccc3c([N+](=O)[O-])ccc(c23)C(=O)N1c1ccccn1	.	2	.	.	.
CCCN1C(=O)CC(C(=O)OC)=C1C	3	1	-53	-3	3
c1ccc(-c2nnc(-c3cccc(-c4nnc(-c5ccccc5)o4)c3)o2)cc1	-3	2	11	9	-9
CC(/C=N/NC(=O)c1n[nH]c2c1CCC2)=C\c1ccccc1	3	3	6	-31	31
O=C1c2ccccc2C(=O)N1CCCCN1CCN(CCCCN2C(=O)c3ccccc3C2=O)CC1	5	-1	14	-14	14
O=[N+]([O-])c1nn(-c2ccc3c(c2)OCCO3)n(O)c1=NCc1ccccc1Cl	.	-7	-29	-92	92*
CN(C)C(=O)C1(c2ccccc2)CCN(S(=O)(=O)c2ccccc2)CC1	4	-1	90*	-26	26
O=C(NCc1ccccc1)C1(c2ccccc2)CCN(S(=O)(=O)c2ccccc2)CC1	2	-3	-77	-24	24
Cc1[nH][nH]c(=O)c1C(c1ccc(-c2ccc(Cl)c(Cl)c2)o1)c1c(C)[nH][nH]c1=O	4	4	-124	-42	42*
CC(C)CO/C(=N/S(=O)(=O)c1ccccc1)c1ccccc1	73*	-4	-112	19	-19
COc1cc2[nH]c(=O)n(CCC(=O)N3CCN(c4cc(Cl)ccc4C)CC3)c(=O)c2cc1OC	0	-7	83*	2	-2
Cc1csc(NC(=O)CSc2ncnc3c2cnn3-c2ccccc2Cl)n1	7	-17	-7	-5	5
CN(C(=O)c1ccno1)c1nnc(-c2ccccn2)s1	20*	3	-27	-14	14
Cc1ccccc1-n1ncc2c(SCC(=O)NCc3cccs3)ncnc21	1	-3	-12	-105	105*
O=C(Cn1c(=O)n(CCCCC(=O)NC2CCCC2)c(=O)c2ccccc21)NCCC1=CCCCC1	.	0	3	40*	-41
COc1ccc(C(=O)COC(=O)Cn2nnc3ccccc32)cc1Br	2	1	-14	-2	2
C=CCn1nnc2sc3c(c2c1=O)CCC(C)C3 (stereo not given)	6	4	-47	48*	-48
O=C(c1ccccc1)N1CCCCC(Sc2nnc3ccccn23)C1=O (stereo not given)	4	.	.	.	.
CCOC(=O)N1CCC(n2c(SCC(=O)N3CCCC3)nc3ccccc3c2=O)CC1	.	0	6	-15	15
CCc1nc(SCC(=O)N2CCCc3ccccc32)c2c(=O)n(C)c(=O)n(C)c2n1	10	.	.	.	.
CCC1(C)Cc2c(sc3nnn(Cc4ccccc4Cl)c(=O)c23)CO1 (stereo not given)	.	0	-3	-10	10
COc1cccc(NC(=O)COC(=O)c2ccc(S(=O)(=O)NCc3ccco3)cc2)c1	.	4	-1	9	-9
SMILES	Calb biofilm kill	EphB4 ephrin blk	HUVEC tox IL1B	NFkB transloc inh	NFkB transloc pot
O=C(c1ccc(NC2=NC3CS(=O)(=O)CC3S2)cc1)N1CCc2ccccc2C1 (stereo not given)	29*	.	.	.	.
O=C(NCCCO)c1nc2ccccc2s1	4	5	10	-42	42*
CCOC(=O)N1CCC(NC(=O)C2CCN(C(=O)N3CC(C)Oc4ccc(C)cc43)CC2)CC1 (stereo not given)	0	4	20	50*	-50
Cc1cc(C)c(OCCCCCNCCO)c(C)c1	5	-3	-17	-42	42*
Fc1ccc(Sc2cc(Cl)c(-c3ccccc3)nn2)cc1	.	20*	19	4	-4
Cc1cccc(NS(=O)(=O)c2cc(C(=O)NCCC3=CCCCC3)ccc2Cl)c1	.	-9	-15	-5	5
